A selection: hits, their analogues and other compounds. The true share with any hit is near 3.6%.
LGR2 inh: inhibitors of bursicon-induced LGR2 CRE-luciferase signal, primary screen, cell-based, HEK293, CRE-luciferase reporter, bursicon stimulation; Drosophila bursicon receptor LGR2 (rickets); bursicon-stimulated, 4 h; inhibition, % at 9.99 µM; 380,000 compounds, 0.35% hits;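 active = drop in luminescence signal, shown as inhibition above about 50% in the replicate tests, limit read from the data, passing the limit was not always enough; inconclusive = probably only some replicates passing the limit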;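 also: agonist challenge used bursicon conditioned medium at about half maximal strength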
EBV LMP1 NFkB: EBV LMP1-driven NF-kappaB luciferase reporter inhibitors, primary screen, cell-based, luminescence, single point | LMP1-induced NF-kappaB luciferase reporter cells | inhibition, % at 12.5 µM | 350,000 compounds, 0.69% hits; in the data active = inhibition above about 41%; inconclusive = no clear call, values can overlap the other calls;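 also: 0% = neutral control wells and 100% = reference inhibitor control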
TROY NFkB inh: inhibitors of TROY-driven NF-kB signaling, primary screen, Q293 LMP1-TROYcd cells, NF-kB luciferase, uHTS; Q293 LMP1-TROYcd NF-kB luciferase reporter, 4 h; inhibition, % at 10 µM; 360,000 compounds, 0.98% hits; AID 1347056, 2019;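 active = compounds whose plate-normalised and pattern-corrected inhibition of the luciferase reporter signal at the single screening dose is 50% or more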
TWEAK Fn14 block: inhibitors of TWEAK-Fn14 signaling, primary screen, luciferase reporter cells, uHTS. TWEAK-stimulated Fn14 reporter cells, luciferase luminescence, 8 h. AID 1159606, 2016. inhibition, % at 10 µM. 360,000 compounds, 2% hits; in the data active = inhibition above about 50%
HSF-1 act: HSF-1 activators, primary screen, NIH3T3-HGL cells, MG132 stress, luminescence, single point; NIH3T3-HGL HSF-1 luciferase reporter, 8 h; 100% = twice DMSO control signal; activation, % at 9 µM; 300,000 compounds, 1.7% hits;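 active = mean replicate activation of at least 50% with a set share of replicates each reaching 50%; inconclusive = only one of those two conditions met; inactive = mean below 50% and too few replicates reaching it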;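 also: 0% = median of the neutral control wells and 100% = twice that signal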
HSF1 inh: HSF1 inhibitors in luciferase reporter cells, primary screen, cell-based, NIH3T3, luminescence; AID 2098, 2009; NIH3T3-HGL HSE-luciferase, MG132-induced, luminescence 8 h; hits give low values; 300,000 compounds, 0.77% hits; activity change, negative = inhibition, % at 7.5 µM (by protocol);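 active = more than half of replicate wells show activity change below -50%, luminescence cut by over half; inconclusive = some wells, but at most half, below -50%; inactive = no replicate well below -50%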;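 also: luciferase reports HSF-1 transcriptional activity via heat shock element; 0% = median of DMSO wells and -100% = zero luminescence signal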
The depositor's hits bear a star; ? = inconclusive; . = not tested or not shown.

SMILES | LGR2 inh | EBV LMP1 NFkB | TROY NFkB inh | TWEAK Fn14 block | HSF-1 act | HSF1 inh
Cc1cccc(OCC(=O)Nc2nccs2)c1C | -16 | 1 | -7 | 32 | 56* | 28
O=C(O)c1ccccc1OC(C(=O)Nc1cc(Cl)cc(Cl)c1)c1ccccc1 (configuration not stated) | 0 | 5 | 16 | -37 | 58* | 14
CCCN=CC1=C(O)CC(c2ccccc2)CC1=O (configuration not stated) | . | -11 | 23 | 0 | 5 | 3
COc1ccc(NC(=O)C2CC(=O)NC(Nc3cccc(C)c3)=N2)cc1 (configuration not stated) | . | -3 | 1 | -2 | 87* | 32
O=S(=O)(Nc1ccc(O)c(Sc2nc3ccccc3s2)c1)c1cccc2ccccc12 | 0 | 3 | 67* | 50* | 9 | -9
CCOC(=O)N(C)C[C@H]1OCc2ccccc2-c2ccccc2C(=O)N([C@H](C)CO)C[C@@H]1C | 6 | . | . | . | . | .
Cc1noc(C)c1S(=O)(=O)Nc1ccc2c(c1)C(=O)N([C@H](C)CO)C[C@H](C)[C@H](CN(C)S(=O)(=O)c1ccc(F)cc1)OCCCC[C@@H](C)O2 | 34 | . | . | . | . | .
CC1CC(C)(C)Nc2ccc(N=O)cc21 (configuration not stated) | 2 | 21 | 35 | 80* | -8 | 1
Cc1cc([N+](=O)[O-])ccc1NC(=O)c1cccc(NC(=O)C(C)C)c1 | -20 | 15 | -28 | -45 | 58* | 21
CCOC(=O)c1c(CSC(=N)N)n(-c2ccc(C)cc2)c2cc(Br)c(OC(C)=O)cc12 | . | -76 | 33 | 92* | -6 | -19
CCCN(C)C[C@H]1Oc2cc(-c3ccncc3)ccc2S(=O)(=O)N([C@@H](C)CO)C[C@H]1C | 4 | . | . | . | . | .
CN(C)CCN(C(=O)c1cc(Cl)sc1Cl)c1nc2ccc(F)cc2s1 | -23 | -13 | -28 | -35 | 43 | 18
CCOC(=O)C1=C(C)Nc2ccc(C)cc2S1 | . | 4 | 22 | 96* | -15 | -11
COC(=O)c1ccc(CCc2cc(O)ccc2O)cc1 | . | -11 | 4 | 87* | . | .
Cc1sc2nc(SCC(=O)Nc3c(C)n(C)n(-c4ccccc4)c3=O)n(C)c(=O)c2c1C | . | 0 | 7 | 58* | 0 | 7
C/C(=N\n1nnnc1Nc1ccccc1)c1ccc(N)cc1 | . | . | . | . | 117* | 72
C[C@H](CO)N1C[C@H](C)[C@@H](CN(C)CC2CCCCC2)Oc2ccc(NC(=O)C3CC3)cc2CC1=O | -4 | . | . | . | . | .
COc1cccc(CNc2ncc(Br)cc2Br)c1O | . | -8 | -13 | -31 | 138* | 107
COCC(=O)Nc1ccc2c(c1)[C@@H]1C[C@H](CC(=O)NCC3CC3)O[C@@H](CO)[C@@H]1O2 | 15 | . | . | . | . | .
CCOC(=O)Cn1cc(/C=C/[N+](=O)[O-])c2ccccc21 | 15 | 5 | 18 | 11 | 3 | 8
Cc1ccc2cccc(NS(=O)(=O)c3ccccc3)c2n1 | 15 | . | . | . | 140* | 137
CCn1cc(S(=O)(=O)Nc2ccc3c(c2)OCCO3)cn1 | 25 | 7 | 86* | 88* | -83 | -81*
O=C(/C=C1\NC2(CCCC2)Cc2ccccc21)N1CCOCC1 | . | 5 | 5 | 16 | 8 | 3
Cc1c(/C=N/Nc2nc3ccccc3[nH]2)c2ccccc2n1C | -1 | -28 | 55* | 94* | 332* | 263
C[C@@H]1CN([C@@H](C)CO)C(=O)CCCn2nncc2CO[C@@H]1CN(C)Cc1cccc(O)c1 | 11 | . | . | . | . | .
SMILES | LGR2 inh | EBV LMP1 NFkB | TROY NFkB inh | TWEAK Fn14 block | HSF-1 act | HSF1 inh
COC(=O)C1C=CC(OC2OC(COC(C)=O)C(OC(C)=O)C(OC(C)=O)C2OC(C)=O)n2c(=O)n(-c3ccccc3)c(=O)n21 (configuration not stated) | ? | -4 | -8 | 55* | . | .
CCCN1C[C@H](C)[C@H](OC)CN(C)C(=O)c2cc(NC(=O)C3CC3)ccc2OC[C@@H]1C | 2 | . | . | . | . | .
CC1CCN(Cc2c(C(=O)N/N=C/c3cc(Br)ccc3O)nnn2-c2nonc2N)CC1 | 35 | 49* | 2 | -10 | -31 | -21
Cc1cccc(S(=O)(=O)N2CC[C@@H]3[C@H]2c2cc(-c4ccccc4F)ccc2N(C)[C@H]3CO)c1 | 3 | . | . | . | . | .
CC(C)OC(=O)N(C)C[C@H]1OCc2ccccc2-c2c(n(C)c3ccccc23)C(=O)N([C@H](C)CO)C[C@H]1C | 10 | . | . | . | . | .
COc1ccc(S(=O)(=O)N(CCCN2CCOCC2)Cc2cccc3ccccc23)cc1 | . | 0 | . | 92* | -1 | -3
Cc1cc2nc(-c3ccc(SCc4ccccc4C#N)nc3)[nH]c2cc1C | -31 | -8 | 64* | 58* | 3 | -7
CCCCNc1nc(N)nc(-c2cc(Cl)ccc2O)n1 | 2 | -40 | 28 | 82* | 5 | 13
CN(C)C(=O)[C@H]1[C@H](CO)[C@H]2Cn3c(ccc(-c4cccc(F)c4)c3=O)[C@@H]1N2CC1CC1 | 7 | . | . | . | . | .
Cc1ccc2nc(N3CCN(C)CC3)c(C#N)cc2c1 | . | -4 | -20 | -6 | 12 | -2
Cc1ccc(S(=O)(=O)N(C)C[C@@H]2OCCCC[C@H](C)Oc3ccc(NC(=O)Nc4ccc5c(c4)OCO5)cc3C(=O)N([C@@H](C)CO)C[C@H]2C)cc1 | 6 | . | . | . | . | .
O=C(C[C@H]1CC[C@H](NC(=O)Cc2cccnc2)[C@@H](CO)O1)Nc1ccccc1 | -4 | . | . | . | . | .
Oc1ccc(Nc2nc(NCC3CCCO3)c3ccccc3n2)cc1 (configuration not stated) | . | -1 | -42 | 8 | 13 | 7
Cc1ccc(S(=O)(=O)NC(C)c2ccccc2)cc1[N+](=O)[O-] (configuration not stated) | -16 | 50* | 5 | -9 | 23 | 0
CCCOc1ccc(/C=C2/C(=O)ON=C2C)cc1OCC | 16 | 3 | -18 | 4 | 2 | -1
O=C(/C=C/c1cccs1)Nc1cccc(NC(=O)/C=C/c2cccs2)n1 | 43 | -11 | 26 | 73* | 6 | -4
C[C@H](CO)N1C[C@H](C)[C@H](CN(C)S(=O)(=O)c2ccc(Cl)cc2)OCCCC[C@H](C)Oc2ccc(NS(=O)(=O)c3ccc(Cl)cc3)cc2C1=O | 21 | . | . | . | . | .
Cc1ccc(S(=O)(=O)NCC[C@@H]2CC[C@H](NC(=O)c3cccc(F)c3)[C@H](CO)O2)cc1 | 6 | . | . | . | . | .
COCC(=O)N[C@@H]1CC[C@@H](CC(=O)NCc2ccccc2OC)O[C@H]1CO | -3 | . | . | . | . | .
CCCNC(=O)Nc1ccc2c(c1)OC[C@@H](C)N(Cc1ccc(-c3ccccn3)cc1)C[C@H](C)[C@@H](OC)CN(C)C2=O | -1 | . | . | . | . | .
Clc1ccc(-c2cn3c(n2)SCC3)cc1 | -6 | -38 | -30 | -24 | 58* | 11
COc1cc(OC)cc(C(=O)Nc2cc(-c3cn4cccnc4n3)ccc2C)c1 | 1 | -12 | -5 | -6 | -1 | -2
